Epigenetic mod – qHTS Assay for Epigenetic Modulators; mouse C127i GFP locus derepression, cytometry, 30 h; Potency, µM (doses to about 46.1 µM); actives 0.09% (n = 68,000); AID 597, 2007
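Murine C127i mammary cells carrying a silenced, stably integrated CMV-driven GFP reporter were treated with compound for 30 hours at 37 C. After PBS washes, GFP-positive cells were counted by laser-scanning microplate cytometry.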
p53ts 39C kill – qHTS Screen for Compounds that Selectively Target Cancer Cells with p53 Mutations: Cytotoxicity of p53ts Cells at the Nonpermissive Temperature; Potency, µM (top dose mostly 46.1 µM), usual class: cytotoxic; actives 1.5% (n = 130,000); H1299-p53A138V viability at 39C, ATP luminescence, 24 h; AID 902, 2007; further: nearly all actives have a fitted effect of over 55% in size
HBB splicing – qHTS Assay for Modulators of Hemoglobin Beta Chain Splicing. HBB splicing reporter cell assay, activation; EGFP reporter with mutant IVS2-654 intron; response scale: normalised to 500 nM splice-correcting PNA. AID 925, 2007. actives 0.06% (n = 65,000). Potency, µM (doses to about 46.1 µM), usual class: activators
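HeLa cells stably expressing EGFP interrupted by mutant beta-globin intron 2 (IVS2-654), 500/well in 2% FCS. Treated with compound for 2 days at 37C. Splicing correction scored as total well GFP intensity (488 nm excitation, 500-520 nm emission); 500 nM antisense PNA served as control.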
Imprint erasure – qHTS Assay for Compounds that Induce Erasure of Genomic Imprints. mouse ES Peg3-LacZ reporter, beta-gal luminescence, 40 h. Potency, µM (highest dose often 60.7 µM), usual class: activators. actives 0.02% (n = 110,000). AID 1948, 2009
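Imprint erasure is scored as LacZ activity from the silenced maternal Peg3 allele in feeder-free female ES cells cultured 40 h with LIF. Luminescence is normalized to in-plate negative controls and fitted to the Hill equation.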
p53ts 32C tox – qHTS Screen for Compounds that Selectively Target Cancer Cells with p53 Mutations: Cytotoxicity of p53ts Cells at the Permissive Temperature; actives 0.93% (n = 130,000); Potency, µM (top dose mostly 46.1 µM), actives largely listed as cytotoxic; H1299-p53A138V at 32C, ATP luminescence viability, 24 h; further: nearly all actives have a fitted effect of over 55% in size
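Cells: H1299 p53ts (A138V), 600/well, pre-incubated 16–30 h at 37C. Cpd up to 46 uM, 24 h, 32C. Readout: ATPlite luminescence, 20 min RT. Normalization: DMSO vs tamoxifen 100 uM. AC50 by Hill equation.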
Ub-GFP proteasome – Ubiquitin-GFP Assay | Ubiquitin-GFP reporter cells, proteasome inhibition, GFP fluorescence; response scale: untreated = 0%, 10 µM MG-132 = 100% | Potency, µM (top dose mostly 45.9 µM), hits mostly activators | 67,000 tested, under 10 active; active means well fitted activation curve with a large enough effect, not every such curve was filed as active; inconclusive means small, poorly fitted or top-dose-only effect, or another doubt; inactive means no such curve, though single readings can be large or run the other way
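U2OS cells expressing ubiquitin(G76V)-GFP, seeded overnight in 0.5% FBS medium, then treated 4 hr at 37 C across 46 uM to 2.9 nM. GFP-positive cells counted by laser cytometry (488 ex/515 em); %activity scaled between basal and 10 uM MG-132.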
Numbers stand for hits; ! = not confirmed by another sample; [ ] = another dose, or the depositor's remark. Shown are actives, neighbours in structure and some others; about 1.6% of the full set was active somewhere. Unless noted, the call rests on the fitted dose curve; in most records, active means well fitted curve in the direction sought with a large enough effect; inconclusive means small, poorly fitted or top-dose-only effect, or another doubt; inactive means no such curve, though single readings can be large; an effect the other way counts as inactive or inconclusive.

Screening Cn1c(=O)c2cc(C(=O)NC3CCCCCC3)sc2c2ccccc21 returned p53ts 39C kill 7.9µM, Imprint erasure inactive[10.9 µM] and p53ts 32C tox inconclusive.
For CCOC(=O)Cc1ccc(NC(=O)N2CCOc3ccc(C)cc32)cc1 the results were p53ts 39C kill inactive, Imprint erasure inactive[10.9 µM] and p53ts 32C tox inactive.
For CC(C)Cn1c(/C=C/c2ccc(F)cc2)nc2ccccc21 the results were p53ts 39C kill 10µM, Imprint erasure inactive[10.9 µM] and p53ts 32C tox 13µM.
Screening Cc1ccc(CS(=O)(=O)c2ncc(Cl)c(C(=O)Nc3nc4ccc(F)cc4s3)n2)cc1 returned p53ts 39C kill 15.8µM, Imprint erasure inactive[10.9 µM] and p53ts 32C tox 12.6µM.
`Cc1cccc(-n2ncc3c(NC4CCCC4)ncnc32)c1` gave p53ts 39C kill 7.9µM, Imprint erasure inactive[10.9 µM] and p53ts 32C tox 13µM.
For COc1cc(C2c3c(-c4ccccc4O)n[nH]c3C(=O)N2Cc2ccco2)ccc1OCC(C)C (stereo unspecified) the results were p53ts 39C kill 20µM, Imprint erasure inactive[10.9 µM] and p53ts 32C tox inconclusive.
For COc1ccc2c(c1)c(=O)c(C(=O)c1ccccc1)cn2CC(=O)Nc1ccc2c(c1)OCO2 the results were p53ts 39C kill inactive, Imprint erasure inactive[10.9 µM] and p53ts 32C tox inactive.
O=C(Nc1ccc(F)c(Cl)c1)C1CCCN(c2ncnc3onc(-c4ccc(F)cc4)c23)C1 (stereo unspecified) was read as p53ts 39C kill inactive, Imprint erasure inactive[10.9 µM] and p53ts 32C tox inactive.
CCc1ccc(C2CC(=O)c3c([nH]c(C(=O)OC4CCCCCC4)c3C)C2)cc1 (stereo unspecified) was read as p53ts 39C kill inactive, Imprint erasure inactive[10.9 µM] and p53ts 32C tox inactive.
O=c1c(CCc2ccccc2)nc2cnc(N3CCNCC3)nc2n1CCc1ccccc1 was read as Epigenetic mod inactive[9.22 µM], p53ts 39C kill 10µM, HBB splicing inactive, p53ts 32C tox 13µM and Ub-GFP proteasome inactive.
`CC1=C(c2ccc(F)cc2)S(=O)(=O)N=C1N1CCC(C(=O)NCCc2ccccc2)CC1` gave p53ts 39C kill inactive, Imprint erasure inactive[10.9 µM] and p53ts 32C tox inactive.
CCOC(=O)c1ccccc1NC(=O)CSc1nc2ccccc2o1 was read as Epigenetic mod inactive, p53ts 39C kill inactive, HBB splicing inactive, Imprint erasure inactive, p53ts 32C tox inactive and Ub-GFP proteasome inactive.
For Oc1c(CN2CCCCC2)cc(Br)c2cccnc12 the results were Epigenetic mod 3.2µM, p53ts 39C kill 10µM, HBB splicing inactive, Imprint erasure inactive, p53ts 32C tox inactive and Ub-GFP proteasome inactive.
For Cc1ccc(-n2ncc3c(N(C)Cc4ccccc4)ncnc32)cc1 the results were p53ts 39C kill 15.8µM, Imprint erasure inactive[10.9 µM] and p53ts 32C tox inconclusive.
For COc1ccc(C(=O)Nc2ccccc2C(N)=O)cc1 the results were Epigenetic mod inactive, p53ts 39C kill 13µM, HBB splicing inactive, Imprint erasure inactive, p53ts 32C tox 13µM and Ub-GFP proteasome inactive.
Cc1ccc2cc(/C=N/Nc3nc4ccccc4[nH]3)c(Cl)nc2c1 was read as p53ts 39C kill 3.55µM.
For COc1ccc(-n2c(=O)c3sc4ccccc4c3n(CC(=O)N3CCCC3)c2=O)cc1 the results were p53ts 39C kill inactive, Imprint erasure inactive[10.9 µM] and p53ts 32C tox inactive.
Screening CC(C)C=O returned HBB splicing inactive and Imprint erasure inactive.
For O=C(NCCc1ccccc1)C(=O)NCC(c1cccnc1)N1CCN(c2ccc(F)cc2)CC1 (stereo unspecified) the results were p53ts 39C kill 20µM, Imprint erasure inactive[10.9 µM] and p53ts 32C tox inconclusive.
For NC[C@@H]1O[C@H](C23CC4CC(CC(C4)C2)C3)Cc2c1ccc(O)c2O the results were Epigenetic mod inactive, p53ts 39C kill 20µM, HBB splicing inactive, Imprint erasure inactive, p53ts 32C tox inconclusive and Ub-GFP proteasome inactive.
For Clc1cccc(-n2ncc3c(NC4CCCCCC4)ncnc32)c1 the results were p53ts 39C kill inactive, Imprint erasure inactive[10.9 µM] and p53ts 32C tox inactive.
Screening CCC(C)NC(=O)Cn1c(=O)n(Cc2ccc(C(=O)NCc3ccc(C)cc3)cc2)c(=O)c2ccccc21 (stereo unspecified) returned p53ts 39C kill 20µM, Imprint erasure inactive[10.9 µM] and p53ts 32C tox inconclusive.
`COCCOC(=O)/C=C1/NC(=O)CS1` gave Epigenetic mod inactive, p53ts 39C kill inactive, HBB splicing inactive, Imprint erasure inactive, p53ts 32C tox inactive and Ub-GFP proteasome inactive.
CCS(=O)(=O)c1ncc(Cl)c(C(=O)NCc2ccc(OC)cc2)n1 was read as p53ts 39C kill inconclusive, Imprint erasure inactive[10.9 µM] and p53ts 32C tox inconclusive.
CC(C)(C)OC(=O)N1CCC(c2c(C(=O)NCc3ccco3)cnn2-c2ccccc2)CC1 was read as p53ts 39C kill inactive, Imprint erasure inactive[10.9 µM] and p53ts 32C tox inactive.
`O=C(c1ccco1)N1CCC2(CC1)CCN(c1cccc(-c3ccccc3)c1)CC2` gave Epigenetic mod inactive[9.22 µM], p53ts 39C kill inactive, HBB splicing inactive, p53ts 32C tox inactive and Ub-GFP proteasome inactive.
For COc1ccc(-c2cnc(SCC(=O)Nc3ccc4c(c3)OCO4)n2Cc2ccco2)cc1 the results were Epigenetic mod inactive, p53ts 39C kill inactive, HBB splicing inactive, Imprint erasure inactive, p53ts 32C tox inactive and Ub-GFP proteasome inactive.
Cc1ccc(CCNC(=O)c2ccc3c(c2)nc2n3CCCCC2)cc1 was read as p53ts 39C kill inactive, Imprint erasure inactive[10.9 µM] and p53ts 32C tox inactive.
For CCC(C)Cn1c(/C=C/c2ccccc2)nc2ccccc21 (stereo unspecified) the results were p53ts 39C kill 13µM, Imprint erasure inactive[10.9 µM] and p53ts 32C tox inconclusive.
`Nc1cc(C2CCCC2)nn1-c1ccccc1` gave Epigenetic mod inactive, p53ts 39C kill inconclusive, HBB splicing inactive, Imprint erasure inactive, p53ts 32C tox 13µM and Ub-GFP proteasome inactive.
Screening COC(=O)c1cc2oc(C)cc2n1Cc1cccc(Cl)c1 returned p53ts 39C kill inactive, Imprint erasure inactive[10.9 µM] and p53ts 32C tox inactive.
For O=C(Nc1cc(Cl)cc(Cl)c1)c1ccc(F)c(S(=O)(=O)NC2CCCC2)c1 the results were p53ts 39C kill 12.6µM, Imprint erasure inactive[10.9 µM] and p53ts 32C tox inconclusive.

Screens: PubChem, National Center for Advancing Translational Sciences (NCATS)
